The values that follow come from PubChem BioAssay (NCATS).

Assay [1] deals with Cytochrome P450 3A4 (Homo sapiens) (UniProt P08684). Description: qHTS Assay for Activators of Cytochrome P450 3A4 (AID 885). Note: nearly all actives have a fitted effect of over 65% in size. In short, it runs like this:
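Human CYP3A4 (20 nM) with Luciferin-PPXE at 25 uM (its KM) in 200 mM KPO4; 10 min compound preincubation, then NADPH regeneration and 60 min reaction at RT. Luciferin read by luminescence; normalized to 57 uM ketoconazole full inhibition.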

The target of assay [2] is DNA dC->dU-editing enzyme APOBEC-3G (Homo sapiens) (UniProt Q9HC16). Description: qHTS for inhibitors of Vif-A3G interactions: Validation (AID 588379). Note: potency is the fitted concentration of half-maximal effect. In short, it runs like this:
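HeLa cells stably expressing Vif and A3G-eYFP, 700 cells/well, incubated overnight at 37 deg C, then exposed to compound overnight at 37 deg C. Inhibition of Vif-mediated degradation read as increased yellow fluorescence (Ex 488/Em 500-530) by laser-scanning cytometry.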

For assay [3], the target named is Androgen receptor (Homo sapiens) (UniProt P10275). The assay is described as follows: qHTS assay for small molecule agonists of androgen receptor signaling (AID 588515; active = well fitted curve in the direction sought with a large enough effect in the signal ratio, with a control signal flat; the % refers to the signal ratio; note: % is set by controls: 0 for no effect and ±100 for the full control effect). The note with it: AR-UAS-bla HEK293, beta-lactamase ratio, agonist 16 h; activation: active compounds read high. In short, it runs like this: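 EC50 and efficacy came from Hill fits of titrations (up to 92 uM) normalized to 30 nM R1881 as 100% and DMSO as 0%. Compound exposure was 16 h at 37 C on AR-UAS-bla HEK293 cells, with a 405/460/530 nm CCF4 fluorescence read.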
Androgen receptor (Homo sapiens), sequence (P10275 whole entry, looked up): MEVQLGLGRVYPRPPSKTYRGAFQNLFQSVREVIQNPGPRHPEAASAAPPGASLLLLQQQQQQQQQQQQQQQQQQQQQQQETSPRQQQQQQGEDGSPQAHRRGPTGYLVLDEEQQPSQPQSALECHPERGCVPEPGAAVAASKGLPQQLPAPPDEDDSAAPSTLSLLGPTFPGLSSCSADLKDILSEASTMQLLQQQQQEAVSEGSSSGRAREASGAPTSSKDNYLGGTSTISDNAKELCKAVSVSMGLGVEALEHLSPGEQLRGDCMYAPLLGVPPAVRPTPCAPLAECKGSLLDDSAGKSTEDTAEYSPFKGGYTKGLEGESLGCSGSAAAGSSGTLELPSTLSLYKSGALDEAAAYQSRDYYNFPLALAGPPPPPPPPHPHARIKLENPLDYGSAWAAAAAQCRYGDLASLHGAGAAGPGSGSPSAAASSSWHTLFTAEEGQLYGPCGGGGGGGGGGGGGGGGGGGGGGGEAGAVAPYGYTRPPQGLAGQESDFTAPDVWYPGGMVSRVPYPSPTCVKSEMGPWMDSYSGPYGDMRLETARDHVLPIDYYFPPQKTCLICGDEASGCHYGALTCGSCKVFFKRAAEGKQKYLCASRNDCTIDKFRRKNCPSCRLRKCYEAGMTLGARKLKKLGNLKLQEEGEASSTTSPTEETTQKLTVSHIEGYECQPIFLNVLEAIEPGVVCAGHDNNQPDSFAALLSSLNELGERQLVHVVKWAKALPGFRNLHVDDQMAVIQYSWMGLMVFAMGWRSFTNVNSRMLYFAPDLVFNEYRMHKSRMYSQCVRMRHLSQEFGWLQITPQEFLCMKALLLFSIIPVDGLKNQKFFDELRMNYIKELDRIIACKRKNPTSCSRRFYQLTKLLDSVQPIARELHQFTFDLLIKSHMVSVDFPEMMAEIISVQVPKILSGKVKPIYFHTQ

The target is the same in assay [4]. Description: qHTS assay for small molecule antagonists of androgen receptor signaling (AID 588516; active = well fitted curve in the direction sought with a large enough effect in the signal ratio, with a control signal flat, not every such curve was filed as active; the % refers to the signal ratio; note: % is set by controls: 0 for no effect and ±100 for the full control effect). In a few lines: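 Antagonist mode: inhibition of R1881-stimulated (10 nM final) bla reporter in GeneBLAzer AR HEK 293 cells, 16 h at 37C, compounds titrated. IC50 and efficacy from Hill-equation fits of 405/460–530 nm FRET ratios.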
Assay [5] addresses Bile acid receptor (Homo sapiens) (UniProt Q96RI1). The assay is described as follows: qHTS assay for small molecule antagonists of farnesoid X receptor signaling (AID 588526; calls by dose curve; note: % is set by controls: 0 for no effect and ±100 for the full control effect). In a few lines:
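Antagonist mode: titrated compounds tested against chenodeoxycholic acid stimulation (normalized to 50 uM CDCA and DMSO) in GeneBLAzer HEK293T cells for 16 h. Beta-lactamase read by CCF4 fluorescence; IC50 from Hill fits.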

Assay [6] deals with Glucocorticoid receptor (Homo sapiens) (UniProt P04150). Description: qHTS assay for small molecule agonists of glucocorticoid receptor signaling (AID 588532; active = well fitted curve in the direction sought with a large enough effect in the signal ratio, with a control signal flat; the % refers to the signal ratio;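 note: 100% = dexamethasone at 0.1 µM and 0% = DMSO only wells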). Conditions: HeLa MMTV-bla, beta-lactamase ratio, agonist, 18 h; active compounds read high; percent of dexamethasone control, DMSO zero. In short, it runs like this: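 HeLa GRE-bla reporter cells; 18 h compound exposure at 37 C; 2 h CCF4 loading at room temperature; fluorescence at 460 and 530 nm; EC50 by Hill equation.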
Glucocorticoid receptor (Homo sapiens), sequence (P04150 whole entry, looked up): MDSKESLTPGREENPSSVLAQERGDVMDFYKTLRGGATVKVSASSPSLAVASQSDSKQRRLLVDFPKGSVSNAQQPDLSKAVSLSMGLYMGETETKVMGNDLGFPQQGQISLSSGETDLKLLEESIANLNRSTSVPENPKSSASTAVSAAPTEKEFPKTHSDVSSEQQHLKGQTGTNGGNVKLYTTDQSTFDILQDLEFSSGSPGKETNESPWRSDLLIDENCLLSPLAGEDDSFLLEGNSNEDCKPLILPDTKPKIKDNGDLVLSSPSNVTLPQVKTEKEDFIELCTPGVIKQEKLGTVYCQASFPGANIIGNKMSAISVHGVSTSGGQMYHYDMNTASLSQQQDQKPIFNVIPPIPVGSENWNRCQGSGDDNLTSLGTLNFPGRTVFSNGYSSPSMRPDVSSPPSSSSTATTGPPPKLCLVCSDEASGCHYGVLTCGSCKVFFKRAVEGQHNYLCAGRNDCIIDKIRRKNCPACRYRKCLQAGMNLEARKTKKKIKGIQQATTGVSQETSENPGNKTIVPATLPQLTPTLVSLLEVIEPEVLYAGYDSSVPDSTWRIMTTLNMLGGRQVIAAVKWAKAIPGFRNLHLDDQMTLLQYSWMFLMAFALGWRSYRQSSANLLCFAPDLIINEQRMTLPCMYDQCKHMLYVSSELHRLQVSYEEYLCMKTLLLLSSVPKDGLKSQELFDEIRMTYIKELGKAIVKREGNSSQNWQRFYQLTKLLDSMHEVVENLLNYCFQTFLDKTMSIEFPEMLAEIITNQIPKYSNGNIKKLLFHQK

Assay [7] has the same target. Description: qHTS assay for small molecule antagonists of glucocorticoid receptor signaling (AID 588533; active = well fitted inhibition curve with a large enough effect in the signal ratio, with a control signal flat, not every such curve was filed as active; the % refers to the signal ratio; note: % is set by controls: 0 for no effect and ±100 for the full control effect). In short, it runs like this:
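Antagonist-mode qHTS: compound titrations added to GRE-bla HeLa cells, then dexamethasone 2 nM final; 18 h, 37 C. CCF4 FRET fluorescence normalized to dexamethasone and DMSO; IC50 from Hill fit.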

Assay [8] has as its target Peroxisome proliferator-activated receptor delta (Homo sapiens) (UniProt Q03181). Description: qHTS assay for small molecule antagonists of peroxisome proliferator-activated receptor delta signaling (AID 588535; active = well fitted inhibition curve with a large enough effect in the signal ratio, with a control signal flat, not every such curve was filed as active; the % refers to the signal ratio). In a few lines:
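Antagonist-mode beta-lactamase reporter (GeneBLAzer PPAR-delta-UAS-bla) in HEK293T cells, 2% charcoal/dextran FBS, 4000 cells/well. Compound titrations, 18 h at 37 C; CCF4 ratio read, IC50 and efficacy from Hill fits.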

Assay [9] is described as follows: qHTS assay for small molecule agonists of the antioxidant response element (ARE) signaling pathway (AID 651741; active = well fitted activation curve with a large enough effect in the signal ratio; the % refers to the signal ratio; note: % of control where 0% means no effect). In a few lines:
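CellSensor ARE-bla HepG2 cells (2,000/well) carrying ARE-driven beta-lactamase, exposed 16 h at 37 C. LiveBLAzer B/G FRET substrate added for 2 h at room temperature; fluorescence intensity read.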

A short description of assay [10]: qHTS assay for small molecule activators of the p53 signaling pathway (AID 651743; active = well fitted activation curve with a large enough effect in the signal ratio, not every such curve was filed as active; the % refers to the signal ratio; note: series mostly up to about 92 µM; % of control where 0% means no effect). The note with it: HCT-116 p53RE-bla, beta-lactamase FRET ratio, 16 h; activation: active compounds read high. In a few lines: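 p53RE-bla HCT-116 cells carrying a beta-lactamase reporter under p53 response elements were exposed to compounds for 16 hours at 37 C. Reporter activity read as fluorescence after 2 hours at room temperature with LiveBLAzer B/G FRET substrate.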

Assay [11] is described as follows: qHTS assay for small molecule agonists of the antioxidant response element (ARE) signaling pathway measured by Nrf2-dependant transcriptional activity (AID 720636; active = well fitted curve in the direction sought with a large enough effect in the repeat runs; an effect the other way counts as inactive or inconclusive;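 note: HepG2 cells with an ARE-driven luciferase reporter; % of control where 0% means no effect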). In a few lines: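 In HepG2 cells engineered with an Nrf2-responsive luciferase gene, ARE induction was quantified as luminescence after 16 hr compound treatment at 37 C.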
Assay [12] has as its target Thyroid hormone receptor beta (Homo sapiens) (UniProt P10828). Description: qHTS assay for small molecule antagonists of thyroid hormone receptor beta signaling (AID 588547; active = well fitted inhibition curve with a large enough effect in the signal ratio, with a control signal flat, not every such curve was filed as active; the % refers to the signal ratio). Conditions: TR-UAS-bla HEK293, beta-lactamase ratio, antagonist mode, 18 h. In a few lines:
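TR-UAS-bla GripTite HEK293 cells in 2% charcoal/dextran FBS medium; compounds 0.59 nM to 92 uM with T3 at 0.4nM final, 18 h at 37 C. Beta-lactamase read by CCF4 fluorescence (460/530 nm); Hill fits gave IC50 and efficacy.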

For assay [13], the target named is Cytochrome P450 3A4 (Homo sapiens) (UniProt P08684). The assay is described as follows: qHTS Assay for Inhibitors and Substrates of Cytochrome P450 3A4 (AID 884). Note: potency is the fitted concentration of half-maximal effect; nearly all actives have a fitted effect of over 50% in size. In short, it runs like this:
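20 nM human CYP3A4 with 25 uM Luciferin-PPXE (at KM) in 200 mM KPO4, preincubated 10 min with compound; NADPH regeneration started a 60 min RT reaction. Luciferin detected by luminescence, normalized to 57 uM ketoconazole as full inhibition.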

Unmarked numbers belong to inactive results. Records with an inconclusive call do not appear. Active and inactive are the calls of the source. Unless noted, calls come from the whole dose curve; as a rule, active = well fitted curve in the direction sought with a large enough effect; inconclusive = small, poorly fitted or top-dose-only effect, or another doubt; inactive = no such curve, though single readings can be large; an effect the other way counts as inactive or inconclusive.

Peroxisome proliferator-activated receptor delta (Homo sapiens), sequence (Q03181 whole entry, looked up): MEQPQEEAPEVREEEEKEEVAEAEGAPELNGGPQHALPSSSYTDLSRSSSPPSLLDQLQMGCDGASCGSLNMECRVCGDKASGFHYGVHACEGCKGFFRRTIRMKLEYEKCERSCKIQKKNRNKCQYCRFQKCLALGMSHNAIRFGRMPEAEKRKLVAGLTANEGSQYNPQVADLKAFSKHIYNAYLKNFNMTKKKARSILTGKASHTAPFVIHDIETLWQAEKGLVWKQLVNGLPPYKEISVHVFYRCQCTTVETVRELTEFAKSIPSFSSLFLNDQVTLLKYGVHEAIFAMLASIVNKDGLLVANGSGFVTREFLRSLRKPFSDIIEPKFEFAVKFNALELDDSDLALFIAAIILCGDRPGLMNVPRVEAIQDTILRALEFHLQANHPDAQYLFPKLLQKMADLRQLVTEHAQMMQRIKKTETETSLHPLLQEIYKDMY
Cytochrome P450 3A4 (Homo sapiens), sequence (P08684 whole entry, looked up): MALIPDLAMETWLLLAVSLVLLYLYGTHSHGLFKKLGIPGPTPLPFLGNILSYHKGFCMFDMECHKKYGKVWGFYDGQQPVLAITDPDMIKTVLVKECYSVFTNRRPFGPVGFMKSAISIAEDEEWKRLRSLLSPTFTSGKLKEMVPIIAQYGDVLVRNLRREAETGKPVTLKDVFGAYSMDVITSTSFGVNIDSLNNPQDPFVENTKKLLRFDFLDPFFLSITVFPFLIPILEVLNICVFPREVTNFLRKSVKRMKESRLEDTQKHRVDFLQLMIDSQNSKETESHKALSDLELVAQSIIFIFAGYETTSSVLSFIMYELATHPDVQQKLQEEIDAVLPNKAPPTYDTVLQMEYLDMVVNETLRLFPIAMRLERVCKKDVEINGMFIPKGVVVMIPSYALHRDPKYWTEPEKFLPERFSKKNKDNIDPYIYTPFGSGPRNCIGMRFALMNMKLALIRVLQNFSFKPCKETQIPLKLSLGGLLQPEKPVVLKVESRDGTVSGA
DNA dC->dU-editing enzyme APOBEC-3G (Homo sapiens), sequence (Q9HC16 whole entry, looked up): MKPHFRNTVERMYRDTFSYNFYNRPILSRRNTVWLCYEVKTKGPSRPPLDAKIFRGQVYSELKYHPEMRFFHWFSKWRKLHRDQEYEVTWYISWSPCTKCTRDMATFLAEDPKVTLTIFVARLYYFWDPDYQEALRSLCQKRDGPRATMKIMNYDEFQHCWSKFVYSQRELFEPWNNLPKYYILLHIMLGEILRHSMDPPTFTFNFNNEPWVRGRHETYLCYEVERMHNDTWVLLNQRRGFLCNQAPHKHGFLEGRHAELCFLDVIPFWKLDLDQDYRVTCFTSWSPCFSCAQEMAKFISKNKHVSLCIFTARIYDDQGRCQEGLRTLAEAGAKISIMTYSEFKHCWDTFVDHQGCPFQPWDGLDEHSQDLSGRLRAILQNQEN
Bile acid receptor (Homo sapiens), sequence (Q96RI1 whole entry, looked up): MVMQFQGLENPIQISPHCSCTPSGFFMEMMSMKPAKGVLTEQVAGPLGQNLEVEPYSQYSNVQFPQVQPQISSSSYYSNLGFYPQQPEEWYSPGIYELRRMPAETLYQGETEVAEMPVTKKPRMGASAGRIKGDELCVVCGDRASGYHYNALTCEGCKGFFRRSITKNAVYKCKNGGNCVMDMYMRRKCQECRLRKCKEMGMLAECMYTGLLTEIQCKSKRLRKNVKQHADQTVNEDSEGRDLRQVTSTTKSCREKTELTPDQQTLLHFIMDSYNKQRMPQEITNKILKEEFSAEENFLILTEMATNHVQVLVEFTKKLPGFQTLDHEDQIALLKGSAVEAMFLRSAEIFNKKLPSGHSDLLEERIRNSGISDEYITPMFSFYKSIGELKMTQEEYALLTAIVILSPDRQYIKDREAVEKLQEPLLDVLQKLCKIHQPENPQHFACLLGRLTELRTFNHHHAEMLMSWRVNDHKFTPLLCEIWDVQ
Thyroid hormone receptor beta (Homo sapiens), sequence (P10828 whole entry, looked up): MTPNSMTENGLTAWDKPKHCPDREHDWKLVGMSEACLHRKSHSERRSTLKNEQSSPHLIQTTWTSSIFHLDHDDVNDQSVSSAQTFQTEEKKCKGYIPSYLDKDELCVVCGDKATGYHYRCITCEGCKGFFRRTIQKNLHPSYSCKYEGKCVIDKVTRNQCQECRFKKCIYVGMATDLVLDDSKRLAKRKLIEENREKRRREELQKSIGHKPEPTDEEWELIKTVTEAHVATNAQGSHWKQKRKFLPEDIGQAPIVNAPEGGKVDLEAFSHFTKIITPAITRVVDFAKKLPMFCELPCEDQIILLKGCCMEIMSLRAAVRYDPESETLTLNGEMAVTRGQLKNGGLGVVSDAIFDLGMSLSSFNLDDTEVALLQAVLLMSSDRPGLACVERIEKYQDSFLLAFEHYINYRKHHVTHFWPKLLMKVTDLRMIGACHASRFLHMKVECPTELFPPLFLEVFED

Turning to `O=C(O)[C@H]1[C@H]2C[C@H]3c4[nH]c5ccccc5c4CCN3C[C@@H]2CC[C@@H]1O`, the Potency entry in assay [1] and in assay [2] was “inactive” in each case.

Turning to `CC1(C)CC[C@]2(C(=O)O)CC[C@]3(C)C(=CCC4[C@@]5(C)CC[C@H](O)C(C)(C)C5[C@H](O)C[C@]43C)C2C1` (some centres undefined), the Potency entry in [1] and in assay [2] was “inactive” throughout.

Consider `CS/C(=N\O)C(=O)N(C)C`, for which the figures for the activation in assay [3], in assay [6] and in assay [10] were 11.7%, 1.45% and -0.3%, respectively. Also, the compound was classed as inactive in assay [4]. Besides, the Potency entry in [5], in assay [7], in [8], in [9] and in assay [11] was “inactive” throughout.

On to `CCCCCCCC[Si](Cl)(Cl)Cl`, for which the values for the activation in assay [3], in assay [6] and in assay [10] were 3.85%, -0.511% and 0.514%, respectively. Moreover, the outcome in assay [4] was inactive. Further, the Potency entry in [5], in [7], in assay [8] and in assay [11] was “inactive” each time. Besides, in assay [12], the activity change % (negative = inhibition) is -0.14%.

Regarding `COc1ccc(C(=O)C2C3C4COC(O4)C(=O)C3C3C=Cc4ccccc4N32)c(OC)c1` (centres undefined), the Potency in assay [13] was 31600 nM (active). Also, the Potency result in assay [1] and in assay [2] was “inactive” throughout.

On to `CC(C)=CCC/C(C)=C\COc1c2ccoc2cc2oc(=O)ccc12`, for which the Potency in assay [13] was 794 nM (active). The Potency result in [1] and in assay [2] was “inactive” throughout.

Consider `Cc1ccc(CC(Cc2nc3ccccc3[nH]2)c2nc3ccccc3[nH]2)cc1` (centres undefined), for which, in assay [13], the Potency is 1260 nM (active). Further, the Potency entry in [1] and in assay [2] was “inactive” each time.

In the case of `COc1ccc(-c2oc3ccccc3c(=O)c2O)cc1`, the Potency entry in assay [1] and in [2] was “inactive” in each case.

As for `Cc1cccc(-c2cc(=O)c3cc(C)ccc3o2)c1`, the Potency entry in [1] and in [2] was “inactive” in each case.

Turning to `C[Si](Cl)(Cl)[Si](C)(Cl)Cl`, the activation in assay [3] was 0.564%; in assay [6] it was -3.8%; in [10], 0.0231%. Besides, in [4], the compound was called inactive. Besides, the Potency result in assay [5], in [7], in [8], in assay [9] and in assay [11] was “inactive” throughout. Moreover, in assay [12], the activity change % (negative = inhibition) is 3.73%.

For `COc1cc2c(C=O)c3c4c(cc(OC)c(OC)c4c2cc1OC)CCN3C`, the Potency in [13] is 2000 nM (active); in assay [2] it was 21100 nM (active). Further, in assay [1], the Potency result is “inactive”.

Turning to `COc1cc2c(Cc3c4c5c(cc(OC)c(OC)c5c5c(OC)c(OC)ccc35)CCN4C)c3c4c(cc(OC)c(OC)c4c2cc1OC)CCN3C`, the Potency entry in assay [1] and in assay [2] was “inactive” each time.

In the case of `C[C@H]1[C@H](C)CC[C@]2(C(=O)O)CC[C@]3(C)C(=CCC4[C@@]5(C)C[C@@H](O)[C@H](O)[C@@](C)(CO)[C@@H]5CC[C@]43C)[C@H]12` (some centres undefined), the Potency entry in assay [1] and in [2] was “inactive” each time.

With `Cc1ccc(C(=O)[C@@H]2[C@H]3C4COC(O4)C(=O)[C@@H]3[C@H]3C=Cc4ccccc4N32)cc1` (some centres undefined), the Potency in assay [13] was 25100 nM (active). Also, the Potency result in assay [1] and in assay [2] was “inactive” each time.

In the case of `O=C(/C=C/c1ccc2c(c1)OCO2)c1cccs1`, in assay [13], the Potency was 501 nM (active). Moreover, the Potency entry in assay [1] and in assay [2] was “inactive” throughout.

As to `COc1cccc2oc(-c3ccccc3)cc(=O)c12`, the Potency result in assay [1] and in assay [2] was “inactive” throughout.

Regarding `CC(=O)c1c(O)c(C)c(O)c2c1OC1=CC(=O)C(C(C)=O)C(=O)[C@@]12C` (some centres undefined), the Potency result in [1] and in assay [2] was “inactive” in each case.

As to `COc1ccc(/C=C/C(=O)c2cccs2)cc1OC`, the Potency in assay [13] was 2510 nM (active). Moreover, the Potency entry in [1] and in assay [2] was “inactive” in each case.

Consider `COc1ccc(-c2coc3ccc(OC4OC(COC(C)=O)C(OC(C)=O)C(OC(C)=O)C4OC(C)=O)cc3c2=O)cc1` (centres undefined), for which the Potency entry in [1] and in assay [2] was “inactive” each time.

Consider `CC[C@@H]1CN2CCc3cc(OC)c(OC)cc3[C@@H]2C[C@@H]1C[C@H]1NCCc2cc(OC)c(OC)cc21`, for which the Potency result in [1] and in assay [2] was “inactive” each time.
